Results published in PubChem BioAssay (NCI).
Several values for one entry are separate records, joined by “and”; a condition that tells them apart may be missing. Equal values may be shown once. About 79,000 compounds went through this panel and 15% of them were active in at least one assay; those are over-represented in the sample as a whole. Activity calls are given as the source filed them. No stated cut-off is given here; in the data, active means growth inhibition above about 70%; inactive means the rest.

How the values were obtained:
[1] = NCI Yeast Anticancer Drug Screen. Data for the rad50 strain (AID 155);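 further: 0% = growth of vehicle-only cultures of the same strain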; details: S. cerevisiae rad50 strain growth inhibition; at 50.0 µM; hits give high values
In short: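 Compounds were tested on a yeast strain with an engineered DNA damage repair alteration; the reported value is growth inhibition normalised to vehicle treatment.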

[2] = NCI Yeast Anticancer Drug Screen. Data for the mec2-1 strain (AID 157); details: S. cerevisiae mec2-1 strain, at 50.0 µM, hits give high values
In short: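 Each compound was tested on mec2-1 yeast, a strain altered in DNA damage repair or cell cycle control. Growth inhibition is reported relative to vehicle.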

[3] = NCI Yeast Anticancer Drug Screen. Data for the sgs1 mgt1 strain (AID 161);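 further: 0% = growth of cultures given vehicle only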; details: S. cerevisiae sgs1 mgt1 strain, at 50.0 µM, hits give high values
In short: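 Read-out: growth inhibition vs vehicle controls. Cells: mutant yeast strain deficient in DNA damage repair.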

[4] = NCI Yeast Anticancer Drug Screen. Data for the cln2 rad14 strain (AID 165);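 further: 0% = growth equal to vehicle treated cultures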; details: S. cerevisiae cln2 rad14 strain, at 50.0 µM, hits give high values
In short: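 Test compounds were added to cln2 rad14 yeast cultures; inhibition of growth was then determined by comparison with vehicle treatment.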

[5] = NCI Yeast Anticancer Drug Screen. Data for the bub3 strain (AID 167); details: S. cerevisiae bub3 mutant strain, at 50.0 µM, hits give high values
In short: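 Growth of a checkpoint-deficient yeast mutant is measured after compound exposure. Values represent inhibition relative to vehicle.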

[6] = NCI Yeast Anticancer Drug Screen. Data for the mlh1 rad18 strain (AID 175); details: S. cerevisiae mlh1 rad18 strain growth inhibition; at 50.0 µM; hits give high values
In short: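 Inhibition values reflect reduced growth of mutant yeast versus vehicle-treated controls following compound exposure; the mutations affect DNA damage repair.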

Measured: growth inhibition

CC(C)CC1N=C(NN=C2CCCCC2)SP1(=O)NNc1ncccn1 (stereo unspecified)
inactive: [1] 1.25% | [2] 7.15% | [3] 12.5% | [4] 2.35% | [5] 0.4% | [6] -0.1%

C1CC[N-]CC1.CC(=N\O)/C(C)=N/O.CC(=N\O)/C(C)=N/O.C[C-]=O.[Co+2]
inactive: [1] -3.6% | [2] 18.4% | [3] 10.3% | [4] 23.6% | [5] 19% | [6] 14.4%

Cc1cc(Cc2cc(C)c(NC(=O)C(=O)C3C(=O)NC(=S)NC3=O)c(C(C)C)c2)cc(C(C)C)c1NC(=O)C(=O)C1C(=O)NC(=S)NC1=O
inactive: [1] -20.6% | [2] -8% | [3] -18.9% | [4] 21.6% | [5] 8.55% | [6] -11.7%

ClCCN(CCCl)c1ccc(/C=N/N2CCN(/N=C/c3ccc(N(CCCl)CCCl)cc3)CC2)cc1
inactive: [1] 7.85% | [2] -2.9% | [3] 21.9% | [4] 7.85% | [5] -11.1% | [6] -1.25%

CNC(=O)Oc1ccc2c(C)cc(=O)oc2c1
inactive: [1] 21.1% | [2] 0.2% | [3] 4.55% | [4] -27% | [5] 17.2% | [6] 15.3%

Oc1ccccc1-c1ccccc1
inactive: [1] 16.6% and 17.9% | [2] 11.1% and 14.4% | [3] 11% and 8.2% | [4] -16.1% and 0.75% | [5] -2.55% and -8.25% | [6] 21.4% and 20.1%

NCCN.O=C([O-])C(=O)[O-].O=C([O-])C(=O)[O-].[Co+3].[K+]
inactive: [1] 0.2% | [2] -8.5% | [3] 10.2% | [4] 16.8% | [5] 5.1% | [6] -2.4%

COc1ccc2c3c1O[C@H]1C(Br)C=C[C@H]4[C@@H](C2)N(C)CC[C@]314 (stereo partly specified)
inactive: [1] -11.8% | [2] -15.8% | [3] 7.15% | [4] -22.6% | [5] 29.2% | [6] 8.35%

COc1ccc(CCNC2CC3CCC2(C)C3(C)C)cc1OC (stereo unspecified)
inactive: [1] 15.6% | [2] 12.8% | [3] 11.5% | [4] -22.3% | [5] 8.75% | [6] 24.9%

O.O.O=Cc1ccccc1O.O=Cc1ccccc1O.[Ni]
active: [6] 76.9%
inactive: [1] 47.1% | [2] 52.4% | [3] 64.7% | [4] 17.1% | [5] 51.5%

COC(=O)C1=C(C)N2[C@H](C(=O)O)CO[C@@]2(C)[C@H](C(=O)OC)[C@H]1c1cccc([N+](=O)[O-])c1
inactive: [1] 26.6% | [2] -8.35% | [3] 21.4% | [4] 4.25% | [5] 25.6% | [6] 22.7%

O=CC(O)C(O)C1[O][Sb][O]C1CO (stereo unspecified)
inactive: [1] 0.75% | [2] -1.7% | [3] -4.45% | [4] -53.9% | [5] -5.85% | [6] -8.85%

CCOC(OCC)C(CC)[Se]c1ccccc1 (stereo unspecified)
inactive: [1] 4.45% | [2] -9.6% | [3] 13.4% | [4] 0.6% | [5] 2.7% | [6] -7.9%

C=CCc1cc(C=C(C#N)C#N)cc(OC)c1O
inactive: [1] -0.15% | [2] -2.85% | [3] 10.7% | [4] 23.1% | [5] 9.05% | [6] 11.7%

COC1OC(CN=[N+]=[N-])C2OC12 (stereo unspecified)
inactive: [1] 5.4% | [2] -0.3% | [3] -3.2% | [4] 3.9% | [5] 0.6% | [6] 7.95%

CCN(CCCl)c1cc(C(N)=O)c([N+](=O)[O-])cc1[N+](=O)[O-]
inactive: [1] -1.25% | [2] -8.7% | [3] 9% | [4] 3.8% | [5] 5.25% | [6] -19.6%

CC(C)=NNC1=NC(CC(C)C)P(=O)(NCCCCNP2(=O)SC(NN=C(C)C)=NC2CC(C)C)S1 (stereo unspecified)
inactive: [1] -5.25% | [2] 17.5% | [3] 11.1% | [4] -18.2% | [5] -11.3% | [6] 6.15%

O=C(NC(Cc1ccccc1)C(=O)N(CCCl)CCCl)c1ccccc1 (stereo unspecified)
inactive: [1] -5.15% | [2] -17.5% | [3] 16.7% | [4] 4.1% | [5] -13.7% | [6] 23.4%

[Co].[NH2-].[NH2-].[NH2-].[NH2-].[NH2-].[NH2-]
inactive: [1] -5% and 8.1% | [2] -15.3% and 9.05% | [3] -5.4% and 6.25% | [4] -19.8% and 10.1% | [5] 2.3% and 23.4% | [6] -2.9% and -5.85%

CC(=O)[O-].CC(=O)[O-].CC(=O)[O-].CC(=O)[O-].[Mo+2].[Mo+2]
inactive: [1] -6.5% | [2] 2.1% | [3] 0.1% | [4] 3.25% | [5] 1.85% | [6] 5.6%

O=C1CC23c4ccccc4N4C(=O)CC5OCC=C6CN1C2CC6C5C43 (stereo unspecified)
inactive: [1] 4.1% | [2] -34.5% | [3] -7.15% | [4] 7.9% | [5] 12.8% | [6] 6.8%

O=C(CN1CCCCC1)c1ccc(Br)cc1
inactive: [1] 15.7% | [2] 6.1% | [3] 9.4% | [4] -20.9% | [5] -12.4% | [6] 9.55%

COc1ccc(C(c2c(O)c3ccccc3oc2=O)c2c(O)c3ccccc3oc2=O)cc1
inactive: [1] -15.3% | [2] -0.35% | [3] -14.4% | [4] -18.2% | [5] 1% | [6] -0.7%

CCOC(OCC)c1ccccc1
inactive: [1] 7.95% | [2] -5% | [3] -4.95% | [4] -11.9% | [5] 6.6% | [6] 14.2%

COC(=O)C1C(O)C(C)C(O)C(C)/C=C\C=C(C)C(=O)Nc2c(C)c(OC(C)=O)c3c(c2O)C(=O)C(C)=C2OCOC(=C23)C(C)=CC(C)(O)C(O)C(C)C1O (stereo unspecified)
inactive: [1] 11.9% and -16.8% and 23.8% | [2] -15.7% and -27.9% and -5.4% | [3] 12.1% and -26.9% and 3.05% | [4] -10.2% and -5.2% and 9.2% | [5] 26.9% and -13.5% and 10% | [6] 16.6% and -24.6% and 19.4%

COP(=O)(NC(C)=O)OC
inactive: [1] 11.6% | [2] -14.7% | [3] -4.5% | [4] -45.8% | [5] -10.5% | [6] -1.55%

NC(=NCc1ccccc1)N[N+](=O)[O-]
inactive: [1] -7.3% | [2] 3.65% | [3] -10.6% | [4] 17.7% | [5] 30.7% | [6] -3.15%

C/C=C(\CC)C1(C)C(=O)NC(=O)NC1=O
inactive: [1] 7.4% | [2] 7.8% | [3] -5.7% | [4] 6.35% | [5] 1.4% | [6] -4.1%

O=C(O)C(=O)C(Cl)Br (stereo unspecified)
inactive: [1] 4.95% | [2] -8.75% | [3] -2.5% | [4] -18% | [5] 2.35% | [6] 0.65%

CC(C)(C)C1COP(=S)(C(C)(C)C)OC1 (stereo unspecified)
inactive: [1] -8.3% | [2] -5.6% | [3] -0.55% | [4] -20.5% | [5] -0.5% | [6] -5.15%

COc1ccc(/C=C\c2cc(OC)c(OC)c(OC)c2)cc1OC(=O)CCC(=O)O
inactive: [1] -13.1% | [2] -12.3% | [3] 8.7% | [4] 24.1% | [5] 14.2% | [6] -27.1%

CC(=O)NN=C(N)N
inactive: [1] 3.15% and -2% | [2] -1.5% and 2.75% | [3] -0.55% and 11.7% | [4] -29.9% and -24.1% | [5] -6.75% and -10.2% | [6] 14.1% and 5.9%

O=C1NC(=O)C(CC(C(=O)C(=O)Nc2ccccc2Cl)C(=O)c2ccc3ccccc3c2)C(=O)N1 (stereo unspecified)
inactive: [1] -27.7% | [2] 7.8% | [3] -6.3% | [4] -32.8% | [5] 2.4% | [6] -3.45%

CN(C)c1ccc2c(c1)Cc1ccccc1-2
inactive: [1] 1% | [2] -8.65% | [3] 18.2% | [4] -24.1% | [5] 44% | [6] -25.8%

O=[P+](O)O[P+](=O)O.O=[P+](O)O[P+](=O)O.O=[P+](O)O[P+](=O)O.O=[P+](O)O[P+](=O)O.[Cl][Pt].[Cl][Pt]
inactive: [1] -2.05% | [2] 27.8% | [3] 26.2% | [4] -32.5% | [5] 18.1% | [6] 12.9%

CCN(CCCl)c1cc(CN(C)C)cc(NC(=O)c2cc(C(=O)Nc3cc(CN(C)C)cc(N(CC)CCCl)c3)n(C)n2)c1
inactive: [1] 60.2% | [2] -10.3% | [3] 27.9% | [4] 20% | [5] -3.3% | [6] 3.05%
